We go through eight sequences from paper PMC7862700, “An all-to-all approach to the identification of sequence-specific readers for epigenetic DNA modifications on cytosine”.

Common to all, as to assay: DAPPL (digital affinity profiling via proximity ligation, sequencing); 10 mM Tris-HCl pH 7.5, 50 mM NaCl, 1 mM DTT, 4% glycerol, room temperature, 30 min; GST-TFs on glutathione beads, 16-mer random dsDNA library, 0.1% formaldehyde crosslink after washing; high values mean tight binding
Common to all, as to conditions: protein: recombinant; tags: N-terminal GST; dsDNA, one strand shown

One assay deals with T1, FLI1 (Homo sapiens, UniProt Q01543 1-452).
T1 sequence: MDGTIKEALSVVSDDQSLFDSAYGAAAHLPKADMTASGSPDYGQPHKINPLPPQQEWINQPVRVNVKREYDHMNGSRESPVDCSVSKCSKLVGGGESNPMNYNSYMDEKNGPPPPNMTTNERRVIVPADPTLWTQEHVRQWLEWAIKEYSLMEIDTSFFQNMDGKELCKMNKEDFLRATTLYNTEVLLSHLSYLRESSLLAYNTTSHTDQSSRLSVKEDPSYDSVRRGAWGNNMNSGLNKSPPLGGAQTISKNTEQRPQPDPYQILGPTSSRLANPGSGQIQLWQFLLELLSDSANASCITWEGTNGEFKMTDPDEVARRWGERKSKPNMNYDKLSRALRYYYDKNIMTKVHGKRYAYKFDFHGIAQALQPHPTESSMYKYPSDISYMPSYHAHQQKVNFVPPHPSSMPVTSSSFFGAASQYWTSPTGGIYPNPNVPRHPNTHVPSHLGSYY
The method, boiled down: (§1)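 Human transcription factors carrying a GST fusion were produced in yeast, bound to glutathione beads, tagged with DNA barcodes and pooled together with a tag-only sample. Each pool was held with 200 nmole of a random double-stranded 16-mer DNA library in Tris/NaCl/DTT/glycerol buffer for 30 min at room temperature, then washed, crosslinked in 0.1% formaldehyde, proximity-ligated with BsaI/T4 ligase (1 h, 37 °C), PCR-amplified and sequenced on an Illumina NextSeq500. Binding signal is the read frequency of each hexamer for a given factor divided by its frequency in the tag-only sample.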

In the next assay the target is T2, ELK1 (Homo sapiens, UniProt P19419 1-428).
T2 sequence: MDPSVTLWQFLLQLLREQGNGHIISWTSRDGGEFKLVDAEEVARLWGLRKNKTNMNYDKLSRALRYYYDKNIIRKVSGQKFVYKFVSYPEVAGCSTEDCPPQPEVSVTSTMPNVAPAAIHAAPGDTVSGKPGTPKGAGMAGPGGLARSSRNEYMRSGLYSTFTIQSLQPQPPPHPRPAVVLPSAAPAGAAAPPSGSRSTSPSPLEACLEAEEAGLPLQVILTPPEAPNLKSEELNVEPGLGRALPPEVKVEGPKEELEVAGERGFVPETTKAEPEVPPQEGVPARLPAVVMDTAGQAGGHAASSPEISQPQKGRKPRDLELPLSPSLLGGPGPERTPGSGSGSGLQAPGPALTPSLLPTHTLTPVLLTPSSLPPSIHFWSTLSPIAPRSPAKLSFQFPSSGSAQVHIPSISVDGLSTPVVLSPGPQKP
The essentials:
as §1

The next assay addresses T3, GABPA (Homo sapiens, UniProt Q06546 1-454).
T3 sequence: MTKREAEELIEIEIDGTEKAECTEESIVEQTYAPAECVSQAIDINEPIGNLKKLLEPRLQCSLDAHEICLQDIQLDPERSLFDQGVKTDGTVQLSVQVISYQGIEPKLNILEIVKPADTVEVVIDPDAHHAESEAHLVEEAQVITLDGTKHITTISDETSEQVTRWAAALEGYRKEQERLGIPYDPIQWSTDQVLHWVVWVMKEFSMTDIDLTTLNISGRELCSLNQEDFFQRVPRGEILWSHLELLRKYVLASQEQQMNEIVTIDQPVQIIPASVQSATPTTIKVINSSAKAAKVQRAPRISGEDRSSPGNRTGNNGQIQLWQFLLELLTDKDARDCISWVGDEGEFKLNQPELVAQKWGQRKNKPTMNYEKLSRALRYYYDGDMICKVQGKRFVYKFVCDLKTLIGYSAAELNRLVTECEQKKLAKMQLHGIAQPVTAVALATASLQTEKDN
The essentials: as §1

A further assay has as its target T4, ERG (Homo sapiens, UniProt P11308 1-479).
T4 sequence: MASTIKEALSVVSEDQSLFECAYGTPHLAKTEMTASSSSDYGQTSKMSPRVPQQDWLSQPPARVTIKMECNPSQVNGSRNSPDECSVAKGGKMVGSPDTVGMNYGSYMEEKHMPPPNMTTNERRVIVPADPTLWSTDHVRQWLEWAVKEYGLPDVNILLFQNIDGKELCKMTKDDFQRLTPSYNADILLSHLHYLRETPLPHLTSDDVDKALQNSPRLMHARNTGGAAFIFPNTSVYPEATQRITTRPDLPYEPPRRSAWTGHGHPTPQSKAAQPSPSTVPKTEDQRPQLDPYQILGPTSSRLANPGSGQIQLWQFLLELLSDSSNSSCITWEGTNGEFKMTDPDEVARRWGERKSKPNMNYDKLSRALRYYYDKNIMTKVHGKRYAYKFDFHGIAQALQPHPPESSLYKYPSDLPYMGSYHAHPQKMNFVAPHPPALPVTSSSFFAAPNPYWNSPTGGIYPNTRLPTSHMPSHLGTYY
The essentials:
as §1

For a further assay, the target named is ELF1 (Homo sapiens, UniProt P32519 1-619). The method, boiled down: as §1
Chain of ELF1 (P32519 whole entry): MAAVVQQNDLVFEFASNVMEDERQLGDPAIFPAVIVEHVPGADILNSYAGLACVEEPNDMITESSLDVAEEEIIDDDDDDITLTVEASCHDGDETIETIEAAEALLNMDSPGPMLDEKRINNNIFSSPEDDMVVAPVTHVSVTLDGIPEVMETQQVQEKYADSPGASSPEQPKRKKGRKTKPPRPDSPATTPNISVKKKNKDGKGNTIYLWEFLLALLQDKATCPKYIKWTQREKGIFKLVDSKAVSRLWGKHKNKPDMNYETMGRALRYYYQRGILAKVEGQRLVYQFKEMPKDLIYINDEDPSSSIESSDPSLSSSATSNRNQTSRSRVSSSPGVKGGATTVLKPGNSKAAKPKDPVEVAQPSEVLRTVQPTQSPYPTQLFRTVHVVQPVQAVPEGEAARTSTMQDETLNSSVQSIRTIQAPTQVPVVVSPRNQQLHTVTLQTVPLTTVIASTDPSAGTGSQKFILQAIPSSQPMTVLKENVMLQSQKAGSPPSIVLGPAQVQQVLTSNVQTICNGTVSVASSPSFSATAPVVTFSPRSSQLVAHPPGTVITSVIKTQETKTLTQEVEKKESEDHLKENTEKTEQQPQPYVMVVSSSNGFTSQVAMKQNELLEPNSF
The target of the next assay is T5, EHF (Homo sapiens, UniProt Q9NZC4 1-300).
T5 sequence: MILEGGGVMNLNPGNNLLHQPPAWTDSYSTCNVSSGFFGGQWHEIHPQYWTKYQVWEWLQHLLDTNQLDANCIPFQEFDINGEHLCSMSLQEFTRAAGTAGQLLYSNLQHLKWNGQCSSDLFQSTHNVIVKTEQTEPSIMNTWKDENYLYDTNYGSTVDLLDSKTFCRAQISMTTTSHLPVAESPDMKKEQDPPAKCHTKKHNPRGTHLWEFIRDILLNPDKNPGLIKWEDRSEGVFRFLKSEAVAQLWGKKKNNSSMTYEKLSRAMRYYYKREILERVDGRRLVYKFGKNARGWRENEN
The essentials:
as §1

Another assay concerns the target SPI1 (Homo sapiens, UniProt P17947 1-270). The method, boiled down: as §1
The target of another assay is SPIB (Homo sapiens, UniProt Q01892 1-262). The essentials:
as §1

For a further assay, the target named is T6, ELK3 (Homo sapiens, UniProt P41970 1-407).
T6 sequence: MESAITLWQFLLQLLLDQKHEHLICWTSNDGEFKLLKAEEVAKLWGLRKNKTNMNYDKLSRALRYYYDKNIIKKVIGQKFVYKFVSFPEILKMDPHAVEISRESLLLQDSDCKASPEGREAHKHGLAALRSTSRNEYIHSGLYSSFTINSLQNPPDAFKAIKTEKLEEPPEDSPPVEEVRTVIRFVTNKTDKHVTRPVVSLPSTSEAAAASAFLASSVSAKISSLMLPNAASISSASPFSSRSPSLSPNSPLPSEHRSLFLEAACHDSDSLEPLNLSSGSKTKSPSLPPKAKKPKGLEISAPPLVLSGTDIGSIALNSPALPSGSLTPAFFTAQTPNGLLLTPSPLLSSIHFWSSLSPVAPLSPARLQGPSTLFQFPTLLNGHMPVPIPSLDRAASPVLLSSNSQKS
The method, boiled down:
as §1

Chain of SPIB (Q01892 whole entry): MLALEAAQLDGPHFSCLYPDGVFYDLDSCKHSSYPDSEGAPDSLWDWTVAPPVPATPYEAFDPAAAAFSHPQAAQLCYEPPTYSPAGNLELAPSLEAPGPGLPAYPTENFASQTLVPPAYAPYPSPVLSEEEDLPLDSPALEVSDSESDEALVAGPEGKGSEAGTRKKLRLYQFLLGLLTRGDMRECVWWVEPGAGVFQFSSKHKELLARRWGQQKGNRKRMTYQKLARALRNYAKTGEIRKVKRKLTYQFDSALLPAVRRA

As to ATTCGC, the binding signal in the assay with FLI1 was 1.18 fold enrichment (6-mer frequency, TF over GST control); with ELK1 it was 1.15 fold enrichment (6-mer frequency, TF over GST control); in the assay with GABPA it was 1.25 fold enrichment (6-mer frequency, TF over GST control); with ERG it was 1.25 fold enrichment (6-mer frequency, TF over GST control); in the assay with ELF1, 1.15 fold enrichment (6-mer frequency, TF over GST control); with EHF, 1.18 fold enrichment (6-mer frequency, TF over GST control). The binding signal with SPI1 is 1.21 fold enrichment (6-mer frequency, TF over GST control); with SPIB, 1.33 fold enrichment (6-mer frequency, TF over GST control); with ELK3, 1.06 fold enrichment (6-mer frequency, TF over GST control).
As for TACTCA, the binding signal in the assay with FLI1 is 1.14 fold enrichment (6-mer frequency, TF over GST control); with ELK1 it was 1.24 fold enrichment (6-mer frequency, TF over GST control); with GABPA, 1.2 fold enrichment (6-mer frequency, TF over GST control); with ERG, 1.19 fold enrichment (6-mer frequency, TF over GST control); in the assay with ELF1, 1.19 fold enrichment (6-mer frequency, TF over GST control); with EHF, 1.3 fold enrichment (6-mer frequency, TF over GST control). The binding signal in the assay with SPI1 is 1.14 fold enrichment (6-mer frequency, TF over GST control); with SPIB, 1.36 fold enrichment (6-mer frequency, TF over GST control); with ELK3, 1.2 fold enrichment (6-mer frequency, TF over GST control).
TCTCCT: the binding signal is 1.45 fold enrichment (6-mer frequency, TF over GST control) with FLI1; 1.41 fold enrichment (6-mer frequency, TF over GST control) with ELK1; 1.53 fold enrichment (6-mer frequency, TF over GST control) in the assay with GABPA; 1.37 fold enrichment (6-mer frequency, TF over GST control) in the assay with ERG; 1.38 fold enrichment (6-mer frequency, TF over GST control) in the assay with ELF1; 1.43 fold enrichment (6-mer frequency, TF over GST control) with EHF. The binding signal is 1.6 fold enrichment (6-mer frequency, TF over GST control) with SPI1; 1.4 fold enrichment (6-mer frequency, TF over GST control) in the assay with SPIB; 1.46 fold enrichment (6-mer frequency, TF over GST control) with ELK3.
On to CTGAAC, for which the binding signal is 1.35 fold enrichment (6-mer frequency, TF over GST control) with FLI1; 1.41 fold enrichment (6-mer frequency, TF over GST control) with ELK1; 1.37 fold enrichment (6-mer frequency, TF over GST control) with GABPA; 1.4 fold enrichment (6-mer frequency, TF over GST control) in the assay with ERG; 1.37 fold enrichment (6-mer frequency, TF over GST control) with ELF1; 1.35 fold enrichment (6-mer frequency, TF over GST control) in the assay with EHF. The binding signal in the assay with SPI1 is 1.36 fold enrichment (6-mer frequency, TF over GST control); with SPIB, 1.42 fold enrichment (6-mer frequency, TF over GST control); with ELK3, 1.2 fold enrichment (6-mer frequency, TF over GST control).
Consider ATGGCA, for which the binding signal was 1.26 fold enrichment (6-mer frequency, TF over GST control) with FLI1; 1.22 fold enrichment (6-mer frequency, TF over GST control) with ELK1; 1.26 fold enrichment (6-mer frequency, TF over GST control) with GABPA; 1.27 fold enrichment (6-mer frequency, TF over GST control) with ERG; 1.24 fold enrichment (6-mer frequency, TF over GST control) with ELF1; 1.35 fold enrichment (6-mer frequency, TF over GST control) with EHF. For the same sequence, the binding signal with SPI1 is 1.21 fold enrichment (6-mer frequency, TF over GST control); with SPIB, 1.19 fold enrichment (6-mer frequency, TF over GST control); in the assay with ELK3, 1.22 fold enrichment (6-mer frequency, TF over GST control).
For the sequence ACGTCT, the binding signal in the assay with FLI1 was 1.13 fold enrichment (6-mer frequency, TF over GST control); in the assay with ELK1, 1.2 fold enrichment (6-mer frequency, TF over GST control); with GABPA, 1.14 fold enrichment (6-mer frequency, TF over GST control); with ERG it was 1.22 fold enrichment (6-mer frequency, TF over GST control); with ELF1, 1.17 fold enrichment (6-mer frequency, TF over GST control); with EHF, 1.13 fold enrichment (6-mer frequency, TF over GST control). Moreover, the binding signal was 1.15 fold enrichment (6-mer frequency, TF over GST control) with SPI1; 1.35 fold enrichment (6-mer frequency, TF over GST control) with SPIB; 1.18 fold enrichment (6-mer frequency, TF over GST control) with ELK3.
As to AGCTAC, the binding signal is 1.13 fold enrichment (6-mer frequency, TF over GST control) in the assay with FLI1; 1.11 fold enrichment (6-mer frequency, TF over GST control) with ELK1; 1.16 fold enrichment (6-mer frequency, TF over GST control) with GABPA; 1.13 fold enrichment (6-mer frequency, TF over GST control) in the assay with ERG; 1.15 fold enrichment (6-mer frequency, TF over GST control) in the assay with ELF1; 1.22 fold enrichment (6-mer frequency, TF over GST control) in the assay with EHF. The binding signal in the assay with SPI1 is 1.17 fold enrichment (6-mer frequency, TF over GST control); with SPIB, 1.19 fold enrichment (6-mer frequency, TF over GST control); with ELK3 it was 1.18 fold enrichment (6-mer frequency, TF over GST control).
On to ACATAA, for which the binding signal with FLI1 is 1.01 fold enrichment (6-mer frequency, TF over GST control); with ELK1 it was 1.09 fold enrichment (6-mer frequency, TF over GST control); in the assay with GABPA, 1.08 fold enrichment (6-mer frequency, TF over GST control); with ERG, 1.17 fold enrichment (6-mer frequency, TF over GST control); in the assay with ELF1 it was 1.13 fold enrichment (6-mer frequency, TF over GST control); in the assay with EHF, 1.1 fold enrichment (6-mer frequency, TF over GST control). The binding signal with SPI1 was 1.08 fold enrichment (6-mer frequency, TF over GST control); with SPIB it was 1.1 fold enrichment (6-mer frequency, TF over GST control); with ELK3, 1.11 fold enrichment (6-mer frequency, TF over GST control).
